An excerpt weighted towards active compounds, which were near 7.9% of everything screened.
HCMV antiviral – human cytomegalovirus inhibition; HFF cells, HCMV-luciferase reporter, 72 h; active compounds read low; activity change, negative = inhibition, % at 57.5 µM; 410,000 tested, 4.5% active; AID 1259415; in the data active = activity change below about -60%; inconclusive = no clear call, values can overlap the other calls; inactive = above about -39%
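After 16 h attachment at 37C, HFF cells received test compound and HCMV-luciferase (1 PFU/cell); reporter luminescence read 72 h later, data normalized against buffer-only and known inhibitor Salinomycin.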
FMDV inh – foot and mouth disease virus antiviral activity | AID 1159524 | Potency, µM (highest dose often 57.9 µM), for inactives: at the highest dose activity change, negative = inhibition, most hits filed as inhibitors | 410,000 tested, 1.2% active | FMDV antiviral cell-based qHTS; calls by dose curve; tested in HEK293T cells; note: read-out not given here; potency is the fitted concentration of half-maximal effect; nearly all actives have a fitted effect of over 45% in size
Marburg entry inh – Marburg virus entry inhibition; Marburg virus pseudotyped entry inhibition, cell reporter; Potency, µM (top dose mostly 37.8 µM), without a hit: at the highest dose activity change, negative = inhibition, usual class: inhibitors; 300,000 tested, 1.8% active; AID 540276; calls by dose curve; tested in HEK293 cells; note: potency is the fitted concentration of half-maximal effect
HCV inh – HCV inhibition; Huh7.5.1 HCVcc-Cre infection, luciferase reporter, 44 h; Potency, µM (series often up to 41.8 µM), without a hit: at the top dose activity change, negative = inhibition, hits mostly inhibitors; 340,000 tested, 3.4% active; active = well fitted inhibition curve with a large enough effect; inconclusive = small, poorly fitted or top-dose-only effect, or another doubt; inactive = no such curve, though single readings can be large or run the other way; note: potency is the fitted concentration of half-maximal effect
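Seed cells (1,000/well) for 4 h; treat with compound and infect with HCVcc-Cre, moi about 0.5. Incubate 44 h, then detect luciferase activity.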
LASV entry inh – inhibitors of Lassa virus binding or cell entry; 300,000 tested, 1.2% active; Potency, µM (doses to about 37.9 µM), inactives show at the top dose activity change, negative = inhibition, actives largely listed as inhibitors; Lassa virus pseudotype entry inhibition, cell reporter; AID 540256; calls by dose curve; tested in HEK293 cells; note: potency is the fitted concentration of half-maximal effect; nearly all actives have a fitted effect of over 50% in size
* hit, by the source's call; ? = inconclusive; · = not tested or not shown; [ ] = another dose, or the depositor's remark. % is set by controls: 0 for no effect and ±100 for the full control effect.

SMILES | HCMV antiviral | FMDV inh | Marburg entry inh | HCV inh | LASV entry inh
Cn1c(SCC(=O)NC(C)(C)C)nnc1-c1ccc(C(C)(C)C)cc1 | -60.5* | · | -20.3% | ? | -20.0%
C=Cn1cc[n+](CC(=O)c2ccc(C)cc2)c1 | -68.4* | -7.1% | ? | 4.8% | 4.5%
Cc1ccc2c(=O)c(C(=O)c3cccc(Cl)c3)cn(CC(=O)Nc3ccc4c(c3)OCCO4)c2n1 | 27.7 | 0.0% | · | · | ?
Cn1c2ccccc2c(=O)c2ccc(C#CC3(N)CCCCC3)cc21 | 36.9 | 6.0% | · | 11.2µM* | ·
NCCNS(=O)(=O)c1cccc2c(Cl)cccc12 | · | -11.5% | 11.2µM* | · | -28.7%
COC(=O)[C@]12CCCCC=C1N(Cc1ccco1)C(=O)[C@H](CC(=O)NCc1cccs1)C2 | 5.1 | -14.6% | · | · | ·
Clc1ccccc1CN(Cc1ccco1)Cc1nnnn1C1CCCC1 | 10.2 | -27.1% | -11.0% | 10µM* | -8.2%
COc1cccc(OC)c1OCCCOc1c(OC)cccc1OC | 9.5 | -18.4% | -13.5%[46.1 µM] | -10.0% | 0.6%
COC(=O)C1C(c2ccccc2)C(C(=O)OCc2ccco2)C1c1ccccc1 (stereo not drawn) | 10.3 | -13.1% | 20.6µM* | ? | ?
Cc1cccc(Cn2ccn(Cc3ccc(Cl)cc3)c(=O)c2=O)c1 | -62.1* | -2.3% | · | · | 0.3%[46.1 µM]
CC(C)c1ccc2oc(-c3cccc(NC(=O)c4ccc5c(c4)OCCO5)c3)nc2c1 | 36.0 | 3.5% | 2.9%[46.1 µM] | · | 3.4%[46.1 µM]
CC(C)c1ccc(C(=O)NCCCN2CCOCC2)cc1 | -15.1 | 31.8% | · | 0.7% | ·
CN1CCN(c2nc(-c3ccccc3)c3cc(Cl)ccc3n2)CC1 | 10.2 | -1.9% | -18.9% | -13.3% | 7.2%
O=[N+]([O-])c1ccc(Oc2cccnc2)c([N+](=O)[O-])c1 | 2.2 | 31.6µM* | 7.94µM* | ? | ?
COc1cc(C=C2NC(=O)NC2=O)ccc1O | -31.2 | -1.2% | · | · | ·
COc1cccc(CN2C(=O)c3ccccc3Sc3ccc(C(=O)NCc4ccccc4)cc32)c1 | -12.0 | 3.7% | ? | · | -15.2%[46.1 µM]
CCOC(=O)c1ncc2[nH]c3ccc(OCc4ccccc4)cc3c2c1COC | · | 15.8µM* | · | · | ·
O=C(/C=C/c1cccc2ccccc12)c1ccncc1 | -82.7* | 14.1µM* | ? | 15.8µM* | ?
COc1ccc([N+](=O)[O-])cc1NCc1cccnc1 | 10.5 | 3.9% | ? | 7.94µM* | ?
COc1ccc(C2=NN(C(=O)c3ccco3)C(c3cccs3)C2)cc1OC (stereo not drawn) | 61.8 | 8.1% | · | · | ·
O=C(Nc1cccc(O)c1)c1cc(-c2ccc3c(c2)OCO3)on1 | 41.2 | 11.2µM* | ? | 7.1% | ?
CCOc1ccc(CNC(=O)C2Cc3cc(S(=O)(=O)N4CCCCCC4)ccc3N2C(C)=O)cc1 (stereo not drawn) | 7.9 | -28.6% | -18.6%[46.1 µM] | · | -28.2%[46.1 µM]
Cc1ccc(NC(=S)N(CCCN2CCOCC2)Cc2ccco2)cc1Cl | 16.1 | -1.6% | ? | -9.8% | ?
O=C(COC(=O)CNC(=O)c1ccc(Cl)cc1Cl)NCc1ccco1 | -4.4 | 7.4% | 2.82µM* | 14.6% | ?
Clc1ccc2nc(-c3ccncc3)cc(-c3ccccc3)c2c1 | -10.5 | ? | -4.4% | -11.4% | 6.1%
SMILES | HCMV antiviral | FMDV inh | Marburg entry inh | HCV inh | LASV entry inh
S=C(NCC1CCCO1)N1CCN(c2cccc(Cl)c2)CC1 (stereo not drawn) | -39.2 | 1.4% | · | ? | ·
COc1cc2nc(N3CCCC(O)C3)c(CNCc3ccccc3F)cc2c(OC)c1OC (stereo not drawn) | · | -9.2% | · | · | ·
c1ccc(-c2cc(-c3ccncc3)nc3ccc4ccccc4c23)cc1 | -29.3 | ? | ? | 10µM* | -11.2%
O=c1cc(-c2c(F)c(F)c(F)c(F)c2F)oc2ccccc12 | ? | · | 18.3µM* | 5.01µM* | ?
O=C(Cc1ccc(Cl)cc1)Nc1ccc(-c2nnc(-c3ccco3)o2)cc1 | 1.1 | ? | 4.0% | ? | ?
c1ccc2c(NCC3CCCO3)nc(N3CCOCC3)nc2c1 (stereo not drawn) | -6.7 | -20.9% | · | 2.9% | ·
CCOc1ccc(Nc2cc(C)c3ccccc3n2)cc1 | -20.5 | 32.9% | · | -11.8% | ·
C[N+]1(C)CC[C@H](OC(=O)[C@@](O)(c2ccccc2)C2CCCC2)C1 | -0.1 | -9.4% | · | 6.4% | ·
COc1ccc(-c2csc(NC(=O)c3ccccc3NS(=O)(=O)c3ccc(C)cc3)n2)cc1 | -96.0* | ? | 12.6µM* | 5.01µM* | ?
O=C(c1ccncc1)c1ccc(N2CCN(C3CC(=O)N(Cc4cccs4)C3=O)CC2)cc1 (stereo not drawn) | 0.0 | 25.1µM* | · | ? | ·
Cc1cc(Cl)nc(-c2ccccc2)n1 | ? | -16.6% | · | 11.5% | ·
CC1(C)N=C(N)N=C(N)N1c1ccc(CCCCc2ccccc2)cc1 | -100.6* | 3.55µM* | · | · | ·
CN1CCN(C(c2ccccc2Cl)c2sc3nc(-c4ccco4)nn3c2O)CC1 (stereo not drawn) | 18.1 | -10.0% | · | · | 10.6%[46.1 µM]
CNC(=S)N1CCN(c2nc(-c3ccc(F)cc3)cs2)CC1 | ? | -17.8% | · | ? | ·
COc1ccc(Oc2nc3c(C)cccn3c(=O)c2/C=C(\C#N)c2nc3ccccc3[nH]2)cc1 | 15.3 | 4.0% | -1.3%[46.1 µM] | · | 2.7%[46.1 µM]
O=C(O)C(Oc1ccc2ccc(=O)oc2c1)c1ccccc1 (stereo not drawn) | · | -1.4% | · | · | ·
COc1ccc(Nc2nc(NCC3CCCO3)nc(N)c2[N+](=O)[O-])cc1 (stereo not drawn) | 28.0 | -22.5% | · | ? | ·
COc1ccc2ccc(=O)oc2c1CC(O)C(C)(C)O (stereo not drawn) | 17.1 | -16.0% | · | 9.7% | ·
CCCn1c(N)c(C(=O)CSc2nnc(Cc3ccccc3)o2)c(=O)n(C)c1=O | -32.3 | ? | ? | 10µM* | ?
O=C(Nc1ccc(C(=O)OCc2cc(=O)n3ccsc3n2)cc1)c1cccc(F)c1 | -0.7 | -15.4% | · | · | ?
COCC=CC1=CC2=CC(=O)C(C)(OC(=O)c3cnc4ccccc4n3)C(=O)C2=CN1Cc1ccccc1 (stereo not drawn) | · | · | 18.6%[14.2 µM] | · | ·
COc1ccc(C(=O)C2CCCN(Cc3cnc(C)s3)C2)cc1OC (stereo not drawn) | ? | -7.7% | 1.0%[46.1 µM] | -2.6% | 7.6%
Cc1ccccc1-c1cc(C(=O)Nc2sc(C)c(C)c2C(N)=O)c2ccccc2n1 | -23.2 | ? | ? | 4.47µM* | 15.8µM*
Cc1csc2nc(-c3ccc(NS(=O)(=O)c4cccc(F)c4)cc3)cn12 | -10.7 | 14.8% | · | · | 10.6%[46.1 µM]
COc1cc([N+](=O)[O-])ccc1NC(=O)NCc1cccnc1 | -23.2 | -9.3% | · | -17.4% | ·
COC(=O)c1c(NC(=O)c2cc3nc(-c4ccc(Br)cc4)cc(C(F)(F)F)n3n2)sc2c1CCCC2 | 17.2 | 7.0% | · | · | -1.8%[46.1 µM]
COc1ccc2ccc(=O)oc2c1CC(=O)C(C)C | 0.7 | -10.3% | · | 4.47µM* | ·
c1ccc(Cn2nnc3c(N4CCN(Cc5ccc6c(c5)OCO6)CC4)ncnc32)cc1 | -22.5 | ? | ? | 7.08µM* | -13.5%

Source: PubChem (National Center for Advancing Translational Sciences (NCATS))
